Records with an inconclusive call do not appear. Activity calls are given as the source filed them. Calls follow the shape of the dose curve; as a rule, active = well fitted activation curve with a large enough effect in the signal ratio in the repeat runs, with a control signal flat (not every such curve was filed as active); inconclusive = weak or mixed curves; inactive = flat fitted curve, though single readings scatter; the % refers to the signal ratio.
Assay: qHTS assay for small molecule activators of the heat shock response signaling pathway (AID 743210);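 also: HeLa cells with beta-lactamase reporter driven by heat shock elements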
Settings: HeLa HSE-bla reporter, beta-lactamase ratio, 5 h; series mostly up to 62.6 µM
Summary of the method: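 Reporter gene assay: HeLa cells stably bearing an HSE-bla construct, compound treatment 5 h at 37 C, LiveBLAzer substrate 2.5 h at RT, fluorescence intensity.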

SMILES | outcome
C[C@]12C=CC(=O)C=C1CC[C@@H]1[C@@H]2[C@@H](O)C[C@@]2(C)[C@H]1CC[C@]2(O)C(=O)CO | inactive
Cc1ccc(S(=O)(=O)NC(=O)NN2CCCCCC2)cc1 | inactive
Nc1ccc(O)c(C(=O)O)c1 | inactive
NC(=O)NC1NC(=O)NC1=O (stereo not given) | inactive
OCCc1ccccc1 | inactive
CC(=O)NS(=O)(=O)c1ccc(N)cc1 | inactive
O=C(O)c1cccc([N+](=O)[O-])c1 | inactive
CCOc1ccc(NC(=O)CC(C)O)cc1 (stereo not given) | inactive
CC(O)CN(CCN(CC(C)O)CC(C)O)CC(C)O (stereo not given) | inactive
O=C(O)c1cc(N=Nc2ccc(S(=O)(=O)Nc3ccccn3)cc2)ccc1O | inactive
NNC(=O)c1ccncc1 | inactive
O=c1ccc2ccccc2o1 | inactive
NC(=O)c1cnccn1 | inactive
CC(=O)OCC(COC(C)=O)OC(C)=O | inactive
CCCCOC(=O)CC(CC(=O)OCCCC)(OC(C)=O)C(=O)OCCCC | inactive
O=C(O)CCCCCCCC(=O)O | inactive
O=C(O)c1cccnc1 | inactive
O=C(O)CS | inactive

SMILES | outcome
C/C=C/c1ccc(OC)cc1 | inactive
O=C(c1ccccc1)c1ccccc1 | inactive
CCCNC(=O)NS(=O)(=O)c1ccc(Cl)cc1 | inactive
c1ccc2[nH]ccc2c1 | inactive
CC(=O)Nc1nnc(S(N)(=O)=O)s1 | inactive
O=C1CN(/N=C/c2ccc([N+](=O)[O-])o2)C(=O)N1 | inactive
O=C(O)CCC(=O)O | inactive
CCCN(CCC)S(=O)(=O)c1ccc(C(=O)O)cc1 | inactive
CCCCC(CC)COC(=O)/C=C/c1ccc(OC)cc1 (stereo not given) | inactive
COc1ccc2[nH]cc(CCNC(C)=O)c2c1 | inactive
Cn1c(=O)c2[nH]cnc2n(C)c1=O | inactive
Nc1ccc(S(=O)(=O)Nc2nccs2)cc1 | inactive
O=S(=O)(O)c1ccc2cc(O)ccc2c1 | inactive
O=C1NC(=O)c2ccccc21 | inactive
CCCCC1C(=O)N(c2ccccc2)N(c2ccccc2)C1=O | inactive
Cc1cn([C@H]2C[C@H](N=[N+]=[N-])[C@@H](CO)O2)c(=O)[nH]c1=O | inactive
Cc1ccc(O)cc1 | inactive
